TDP1 cell noCPT = qHTS for Inhibitors of human tyrosyl-DNA phosphodiesterase 1 (TDP1): qHTS in cells in absence of CPT. DT40 Tdp1-/- hTDP1 cells, no CPT, ATP luminescence, 48 h. Potency, µM (doses to about 46.2 µM), without a hit: at the highest dose activity change, negative = growth inhibition, usual class: inhibitors. actives 15% (n = 420,000); further: potency means the concentration at half of the fitted maximal effect; nearly all actives have a fitted effect of over 55% in size
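Camptothecin absent (DMSO only). Human TDP1-complemented DT40 knockout cells, 400 cells/well, 37 °C for minimum 48 hr; ATP measured via CellTiter-Glo, 30 min dark incubation, luminescence.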
HT1080-NT tox = kills 2HG-producing HT-1080-NT fibrosarcoma cells; actives 1.6% (n = 360,000); HT-1080-NT fibrosarcoma viability, CellTiter-Glo ATP luminescence, 48 h; Potency, µM (titrated, usually from 46.1 µM), for the others: at the top dose activity, negative = less viability, usual class: cytotoxic;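 further: NT is the 2HG producing partner of a matched IDH1 knockdown line; potency means the concentration at half of the fitted maximal effect; 0% = DMSO-treated cells and -100% = media-only wells without cells; nearly all actives have a fitted effect of over 55% in size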
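Viability by CellTiter-Glo luminescence after 48 h compound exposure at 37C of HT-1080-NT cells (750/well, RPMI, 5% FBS). % activity scaled between DMSO wells and medium-only wells, then curve-fitted and categorized by curve class.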
DT40 TDP1 CPT = growth inhibition of DT40 Tdp1-/-;hTDP1 cells with camptothecin (screen for TDP1 inhibitors); AID 686979; Potency, µM (titrated, usually from 46.2 µM), inactives show at the highest dose activity change, negative = growth inhibition, most hits filed as inhibitors; chicken DT40 Tdp1-/-;hTDP1 cells + 20 nM CPT, ATP luminescence, 48 h; actives 12% (n = 420,000); further: potency means the concentration at half of the fitted maximal effect; nearly all actives have a fitted effect of over 55% in size
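Cell growth measured by CellTiter-Glo luminescence after a minimum 48 h, 37 C compound exposure with 20 nM CPT in Tdp1-knockout DT40 cells stably expressing hTDP1, seeded 400/well; qHTS titration format.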
IL1B secr inh = inhibitors of inflammasome signaling (IL-1 beta secretion). AID 743279. THP-1 LPS/ATP IL-1B secretion, AlphaLISA, 16 h; stronger effect = lower value. activity change, % at 57.5 µM. actives 4.7% (n = 360,000); in the data active means activity change below about -50%; inconclusive means mostly about -30% to -49%
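Secreted IL-1B measured by AlphaLISA bead assay after 16 h compound exposure of THP-1 cells; compounds (final up to 57.5 uM) added 1 h before LPS (250 ng/mL) and ATP (1.25 mM) stimulation; lower signal means less secretion.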
HT1080 IDH1KD tx = kills HT-1080 cells with IDH1 knockdown; HT-1080 IDH1 knockdown viability, ATP luminescence, 48 h; Potency, µM (titrated, usually from 46.1 µM), for the others: at the highest dose activity, negative = toxicity, usual class: cytotoxic; actives 2% (n = 360,000);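 further: potency means the concentration at half of the fitted maximal effect; 0% = DMSO wells and -100% = cell-free medium wells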
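Assay cells: HT-1080 with IDH1 knockdown, 750 per well, RPMI/5% FBS. Exposure: 48 h at 37 °C following 2 h pre-incubation. Read: CellTiter-Glo luminescence; fitted concentration-response, curve class assigned.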
* = called active by the depositor; ? = inconclusive; . = no result shown; ! = a repeat was not active; [ ] = remark or other dose. Shown are actives, neighbours in structure and some others; about 19% of the full set was active somewhere. Unless noted, the call rests on the fitted dose curve; in most records, active means well fitted curve in the direction sought with a large enough effect; inconclusive means small, poorly fitted or top-dose-only effect, or another doubt; inactive means no such curve, though single readings can be large; an effect the other way counts as inactive or inconclusive. Unless noted, on the % scale 0 is the no-effect control and ±100 the full control effect.

SMILES	TDP1 cell noCPT	HT1080-NT tox	DT40 TDP1 CPT	IL1B secr inh	HT1080 IDH1KD tx
Cc1ccc(CNC(=O)c2oc3c(c2C)-c2nn(Cc4ccc(Cl)cc4)cc2CC3)cc1	9.2µM*	.	10.3µM*	.	.
CCCOc1ccc(C(=O)Nc2ccc(S(=O)(=O)N3CCN(C)CC3)cc2)cc1	?	-11.0%	?	-0.7	-21.1%
C[C@@H]1CN([C@@H](C)CO)C(=O)CCCn2nncc2CO[C@H]1CN(C)Cc1ccc2c(c1)OCCO2	-20.7%	-5.1%	-16.8%	-3.9	-1.3%
COc1ccc(Cn2c(=S)[nH]c3ccccc3c2=O)cc1	14.7%	-4.1%	9.3%	18.1	-0.7%
COc1ccc(-c2ccc3c(c2)S(=O)(=O)c2cccc(C(=O)N4CCN(c5ccc(Cl)cn5)CC4)c2C3=O)cc1OC	?	4.9%	-5.1%	61.4	-3.0%
COC(=O)/C=C1/SC(=NC(=O)c2ccccc2)NC1=O	20.6µM*	13.3%	?	-3.3	15.1%
Cc1ccc(CNC(=O)c2cn(C3CCCCC3)c(=O)c3c2c2ccccc2n3C)o1	16.4µM*	?	11.6µM*	-86.4*	?
CC(C)(C)C(=O)c1cn(CC(=O)NCc2ccc3c(c2)OCO3)c2ccccc12	23.1µM*	-13.2%	?	-20.6	-16.9%
O=C(NCc1ccc(F)cc1)C1CCCN(c2cnccn2)C1 (centres undefined)	-14.0%	5.9%	0.6%	3.1	6.4%
CCc1ccc2oc(=O)cc(CN3CCN(c4ccc(F)cc4)CC3)c2c1	16.4µM*	-23.1%	?	11.1	-24.1%
O=c1[nH]c(Nc2ccccn2)cc2ccccc12	?	6.6%	?	24.1	2.1%
Cc1ccc(C)c(CN2CCCN(C(=O)Cn3ncc4c3-c3ccccc3OC4)C2)c1	16.4µM*	-24.9%	13µM*	-12.4	-13.3%
O=C(CCNC(=O)c1ccccc1Cl)Nc1ccc(Cl)c(C(F)(F)F)c1	23.1µM*	-1.5%	?	-0.9	-13.5%
CCOc1ccc(-c2nc(S(=O)(=O)c3ccccc3)c(N3CCOCC3)o2)cc1	-4.2%	12.0%	14.0%	-7.8	14.1%
O=C(CSc1ncnc2sc(-c3ccccc3)cc12)NC1CCS(=O)(=O)C1 (centres undefined)	14.6µM*	2.4%	-52.1%	-65.9*	1.7%
COc1cccc(Cc2nc3ccccc3nc2SCC(=O)Nc2ccccc2F)c1	-16.0%	.	20.2%	.	.
CCn1cc(Cl)c(C(=O)Nc2cccc(C(F)(F)F)c2)n1	-1.9%	-13.3%	30.8%	-63.6*	-20.5%
Cc1ccc(-n2c(C)cc(C(=S)N3CCOCC3)c2C)cc1C	14.6µM*	?	23.1µM*	-67.3*	17.4%[9.24 µM]
O=Nc1c(O)n(Cc2cccc(C(F)(F)F)c2)c2ccccc12	-19.2%	?	9.6%	-245.9*	?
CCOc1ccccc1NC(=O)C(Sc1nnnn1C)c1ccccc1 (centres undefined)	-3.2%	-9.5%	-4.6%	7.3	-9.3%
CSc1ncnc2c1ncn2CCCNCc1cccc2ccccc12	?	-12.2%	-16.7%	4.4	-12.3%
CC(=O)c1ccc(NC(=O)c2sc(-n3nc(C)c(Cc4ccccc4)c3C)nc2C)cc1	16.4µM*	.	23.1µM*	.	.
Cc1nn(CCCC(=O)NC2CCC(C)CC2)c(=O)c2nn(-c3ccccc3)c(C)c12 (centres undefined)	?	7.5%	?	-0.3	12.0%
O=C(CSc1nc(=O)n2cc(Cl)ccc2n1)Nc1cccc2ccccc12	?	?	?	-25.7	-14.1%
CCCOc1ccc(C(=O)Nc2ccc(S(=O)(=O)N3C[C@@H]4C[C@@H](C3)c3cccc(=O)n3C4)cc2)cc1	13µM*	8.2µM*	?	32.3	?
SMILES	TDP1 cell noCPT	HT1080-NT tox	DT40 TDP1 CPT	IL1B secr inh	HT1080 IDH1KD tx
Cc1ccccc1NC(=O)C1CCN(c2cc(-c3ccccc3)nc3ncnn23)CC1	20.6µM*	-22.5%	14.6µM*	?	-19.6%
Cc1cc(C(=O)COC(=O)c2ccccc2O)c(C)n1CC1CCCO1 (centres undefined)	-24.9%	-2.9%[9.24 µM]	?	-6.7	?
COc1ccc(-c2ccc(NS(=O)(=O)c3ccccc3)cc2)nn1	14.6µM*	.	?	.	.
Clc1ccc2[nH]c3c(N4CCC5(CC4)OCCO5)ncnc3c2c1	18.4µM*	16.4µM*	23.1µM*	?	8.2µM*
CCOc1ccccc1NC(=O)C1CCCN(S(=O)(=O)c2ccc3c(c2)C(C)(C)C(=O)N3C)C1 (centres undefined)	?	2.9%	18.4µM*	-3.6	-16.0%
Nc1c2c(nc3ccccc13)N(c1ccccc1)CC2	?	-13.1%	14.6µM*	-8.9	-14.5%
O=C(COC(=O)c1ccccc1)Nc1ncc([N+](=O)[O-])s1	?	1.2%	-1.7%	-4.5	0.9%
Cn1cc(C2=C(c3ccc(Cl)cc3Cl)C(=O)NC2=O)c2ccccc21	11.2µM*!	2.9%	?	-1.3	-27.4%
CCc1nc2c(OCCn3cccc3)cccn2c1N(C=O)Cc1ccccc1	?	21.0%	?	7.6	0.0%
COc1ccc2[nH]c(=O)c(CN(C(=O)C3CCCO3)c3ccc(C)cc3)cc2c1 (centres undefined)	?	2.5%	?	-9.9	-0.4%
CCOc1ccc(NS(=O)(=O)c2ccc3[nH]cc(C(=O)NCc4ccccc4)c(=O)c3c2)cc1	?	.	-26.8%	.	.
O=C(Nc1ccccc1Cl)Nc1ccnn1C1CCN(C(=O)C2CCOC2)CC1 (centres undefined)	-0.2%	0.5%	1.8%	-24.9	-2.3%
CC1CCC2(CC1)NC(=S)N(C(C)(C)C)N2 (centres undefined)	-12.1%	3.3%	6.6%	.	2.5%
COc1cc(CCCN2C(N)=NC[C@@H]2Cc2ccc(O)cc2)cc(OC)c1OC	-11.4%	10.8%	-5.1%	-0.9	-1.0%
Cc1[nH][nH]c(=O)c1C(c1ccc(-c2ccc(F)cc2)o1)c1c(C)[nH][nH]c1=O	?	?	?	?	-28.5%
Cc1nn(Cc2ccc(Cl)cc2)c(C)c1NC(=O)/C=C/c1cnn(C)c1	?	-0.4%	?	-0.1	0.9%
O=C(CSc1ncc(CO)n1Cc1ccccc1)Nc1nc2ccccc2s1	16.4µM*	.	20.6µM*	.	.
Cc1ccc(S(=O)(=O)NC(C)(C)CSc2nnc(N)s2)cc1	-10.4%	-0.9%	-7.7%	8.1	-1.3%
COc1ccc(S(=O)(=O)Nc2ccccc2OC)cc1NC(=O)Cc1cccs1	20.6µM*	-0.1%	?	0.1	-1.9%
COc1ccc(-c2nc(NC(=O)CSc3nnc(C)s3)ns2)cc1	?	0.0%	?	-19.1	-6.9%

Compound activity as filed in PubChem BioAssay.
